Where “and” joins values, the source holds several entries; their conditions need not be identical. Identical values can stand only once.
How the values were obtained:
Assay in all cases: cell viability relative to vehicle control; higher = less cytotoxic
Settings in all cases: 10 µM
K562 = system: K562
Outline: (§1)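 Mutant clones made by CRISPR editing and their isogenic wild-type counterparts, from four leukaemia lines, were exposed to a single 10 µM dose of each library compound for 48 h. The supernatant was then removed and CellTiter-Glo luminescence was read. Viability was reported as percent of the on-plate vehicle control.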

MARIMO = system: MARIMO
Outline: as §1

MOLM14 = system: MOLM14
Outline: as §1

OCI-AML2 = system: OCI-AML2
Outline: as §1

Row | Structure (SMILES) | cell viability (K562; SRSF2 genotype: SRSF2 P95H/wt) | cell viability (K562; SRSF2 genotype: SRSF2 wt/wt) [%] | cell viability (MARIMO; SRSF2 genotype: SRSF2 P95H/wt) [%] | cell viability (MARIMO; SRSF2 genotype: SRSF2 wt/wt) [%] | cell viability (MOLM14; SRSF2 genotype: SRSF2 P95H/wt) [%] | cell viability (MOLM14; SRSF2 genotype: SRSF2 wt/wt) [%] | cell viability (OCI-AML2; SRSF2 genotype: P95H/wt) [%] | cell viability (OCI-AML2; SRSF2 genotype: wt/wt) [%]
1 | O=C(Nc1c[nH]nc1-c1nc2ccc(CN3CCOCC3)cc2[nH]1)NC1CC1 | 26.9% and 28.6% | 15.8 | 6.33 | 2.59 | 1.54 | 0.83 | 2.98 | 15.3
2 | CCN(CC)CCCCNc1ncc2cc(-c3cc(OC)cc(OC)c3)c(NC(=O)NC(C)(C)C)nc2n1 | 46.4% and 47.9% | 49.4 | 54.2 | 51.9 | 48.3 | 47.7 | 38.1 | 40.1
3 | CNC(=O)c1cnn(-c2nc(N)c3ncn([C@@H]4O[C@H](CO)[C@@H](O)[C@H]4O)c3n2)c1 [Regadenoson] | 106% and 105% | 104 | 102 | 103 | 103 | 103 | 104 | 119
4 | CCCCCCCCCC(=O)OCC(COC(=O)CCCCCCCCC)OC(=O)CCCCCCCCC [Glyceryl tridecanoate] | 105% and 101% | 100 | 106 | 114 | 100 | 104 | 97.2 | 98.6
5 | CO[C@H]1/C=C/O[C@@]2(C)Oc3c(C)c(O)c4c(O)c(c5c(nc6cc(C)ccn65)c4c3C2=O)NC(=O)/C(C)=C\C=C\[C@H](C)[C@H](O)[C@@H](C)[C@@H](O)[C@@H](C)[C@H](OC(C)=O)[C@@H]1C [Rifaximin (Xifaxan)] | 97.9% and 106% | 98.1 | 103 | 107 | 105 | 101 | 111 | 98.7
6 | CNC(=C[N+](=O)[O-])NCCSCc1csc(CN(C)C)n1 [Nizatidine] | 106% and 107% | 102 | 101 | 107 | 103 | 101 | 92.9 | 108
7 | CCCCCCNC(=O)n1cc(F)c(=O)[nH]c1=O [Carmofur] | 96% and 94.6% | 82 | 74.1 | 81 | 42.2 | 27.3 | 57.9 | 58.3
8 | Cc1cccc(Nc2nc(N[C@@H]3CCCC[C@@H]3N)ncc2C(N)=O)c1 | 50.9% and 56.3% | 63.7 | 47.4 | 44.7 | 22 | 20.7 | 4.23 | 14.4
9 | COC(=O)N[C@H](C(=O)N1CCC[C@H]1c1nc(-c2ccc3c(c2)O[C@@H](c2ccccc2)n2c-3cc3cc(-c4c[nH]c([C@@H]5CCCN5C(=O)[C@@H](NC(=O)OC)C(C)C)n4)ccc32)c[nH]1)C(C)C [Elbasvir] | 87.7% and 92% | 86.9 | 68.6 | 77.3 | 81.9 | 87.8 | 91 | 88

From the supplement of paper PMC10981050
